# Measured values reported in PubChem BioAssay (Tox21).
# The source made the active and inactive calls. The call rests on the fitted dose curve; in most records, active means well fitted activation curve with a large enough effect in the repeat runs; inconclusive means weak or mixed curves; inactive means flat fitted curve, though single readings scatter.
# Assay: A CellTox Green Cytotoxicity Assay to monitor cytotoxicity in HepG2 cells - 0 hour (AID 1224882); further: nearly all actives have a fitted effect of over 35% in size
# Conditions: CellTox Green fluorescence; series mostly up to 76.8 µM; cytotoxicity: at the top concentration
# Source text: National Center for Advancing Translational Sciences [NCATS]
# NIH Chemical Genomics Center [NCGC]
# U.S. Environmental Protection Agency [EPA]
# National Institutes of Environmental Health Sciences [NIEHS]
# National Toxicology Program [NTP]
# Cell-based models are critical for drug discovery. Determining the natural cytotoxic effects resulting from test compounds is an essential research activity. A CellTox Green Cytotoxicity Assay to monitor cytotoxicity in real time of continues cell culture during 40 hours of the compound treatment was used to screen Tox21 10K library compounds in HepG2 cells. CellTox Green Cytotoxicity Assay is a nonlytic, homogeneous, biofluorescent method to measure cytotoxicity in cell culture after experimental manipulation. The assay system uses a proprietary asymmetric cyanine dye that is excluded from viable cells but preferentially stains the dead cell's DNA. […] Viable cells produce no appreciable increases in fluorescence. Therefore, the fluorescence signal produced by the binding interaction with dead cell DNA is proportional to cytotoxicity.
# The mixture of HepG2 cell suspension and reagents were dispensed at 600cells/6 ul/well in 1536-well tissue culture treated black solid bottom plates using a Multidrop dispenser. After the assay plates were incubated at a 37 C/5% CO2 incubator for 5 hours, 23 nL of compounds dissolved in DMSO, positive and negative controls was transferred to the assay plate by a pintool work station. The plates were incubated at 37 C for 40 hours. The fluorescence intensity were measured at 0h, 8h, 16h, 24h, 32h and 40h time points using ViewLux plate reader during compound treatment.
# On the % scale 0 is the no-effect control and ±100 the full control effect.
row,Structure (SMILES),cytotoxicity
1,COCCOC(=O)CC#N,-1.55% (inactive)
2,CCCC(=O)O[C@]1(C(=O)CCl)[C@@H](C)C[C@H]2[C@@H]3CCC4=CC(=O)C=C[C@]4(C)[C@@]3(F)C(=O)C[C@@]21C,0.479% [at 35.3 µM] (inactive)
3,C=C(C)C(=O)OCCC(C)OC(=O)C(=C)C (stereo not given),-1.14% (inactive)
4,COC(=O)[C@H]1[C@H]2C[C@@H]3c4[nH]c5cc(OC)ccc5c4CCN3C[C@H]2C[C@@H](OC(=O)COc2ccc(OC)cc2)[C@@H]1OC,-1.3% [at 35.3 µM] (inactive)
5,CC1CCN(CCCC(=O)c2ccc(F)cc2)CC1,-2.7% [at 35.3 µM] (inactive)
6,COc1cccc(OC)c1,-3.62% (inactive)
7,CCCCCCOC(=O)c1ccccc1O,7.06% (inactive)
8,CCOC(=O)Nc1ccc2c(c1)N(C(=O)CCN1CCOCC1)c1ccccc1S2,-5.33% [at 35.3 µM] (inactive)
9,CCCCCCCCCCCl,-7.16% (inactive)
10,c1ccc(CCCc2ccccn2)cc1,-6.67% (inactive)
11,CCN(CC)S(=O)(=O)c1ccc(C(=O)O)cc1,11.5% [at 35.3 µM] (inactive)
12,C#CC(O)C(CC)CCCC (stereo not given),-1.19% (inactive)
13,OC1OC[C@@H](O)[C@H](O)[C@H]1O (stereo not given in full),-1.3% (inactive)
14,Nc1cc(C(Cl)=C(Cl)Cl)c(S(N)(=O)=O)cc1S(N)(=O)=O,-3.17% [at 35.3 µM] (inactive)
15,CC(C)(C)OC(=O)N1C[C@@H](F)C[C@H]1C(=O)O,6.38% (inactive)
16,CC(C)(C)C(=O)/C=C/c1ccc(Cl)cc1,-9.22% (inactive)
17,CC(C)(C)N(CCO)CCO,-2.81% (inactive)
18,Cc1ccccc1Br,0.42% (inactive)
19,N[C@@H](CS)C(=O)O,-5.9% (inactive)
20,COC(=O)CCCC(=O)O,-1.49% (inactive)

row,Structure (SMILES),cytotoxicity
1,CC/C=C\C#N,3.43% (inactive)
2,CNc1ncnc2nc[nH]c12,5.87% (inactive)
3,Cc1onc(-c2ccccc2)c1-c1ccc(S(N)(=O)=O)cc1,-7.4% [at 35.3 µM] (inactive)
4,CCC(C)OC(=O)N1CCCCC1CCO (stereo not given),-10.9% (inactive)
5,CO,-5.41% (inactive)
6,N#CCN(CC#N)CCN(CC#N)CC#N,0.254% (inactive)
7,C=C(C)[C@H]1CC=C(C)CC1,0.628% (inactive)
8,CN1[C@@H]2CC[C@H]1CC(NC(=O)n1c(=O)[nH]c3ccccc31)C2 (stereo not given in full),0.709% [at 35.3 µM] (inactive)
9,CO[Si](OC)(OC)OC,-0.789% (inactive)
10,CC1(C)OC(=O)Nc2ccc(Br)cc21,2.1% [at 35.3 µM] (inactive)
11,NC(N)=NS(=O)(=O)c1ccc(N)cc1,-5.85% [at 35.3 µM] (inactive)
12,CCCCOCC(C)OCC(C)O (stereo not given),-2.23% (inactive)
13,NS(=O)(=O)c1cc2c(cc1Cl)NC(CSCc1ccccc1)=NS2(=O)=O,9.13% [at 35.3 µM] (inactive)
14,NCCN1CCNC1=O,-2.37% (inactive)
15,CCCCCCC(=O)OCC,-0.448% (inactive)
16,CCC(=O)/C=C/c1ccc(OC)cc1,9.29% (inactive)
17,C/C=C1\C(=O)C[C@H]2[C@@H]3CCC4=CC(=O)CC[C@]4(C)[C@H]3CC[C@]12C,4.3% [at 35.3 µM] (inactive)
18,CCCCCCCCCCCCCCC,3.12% (inactive)
19,O=C(O)c1ccc[n+]([O-])c1,0.433% [at 35.3 µM] (inactive)
20,CCCCCCCCN(C)CCCCCCCC,1.52% (inactive)
